From PubChem BioAssay (Tox21)
Where “and” joins values, the source holds several entries; their conditions need not be identical. Equal entries are not always repeated. Inconclusive results are not listed. A call without a number means that no potency is given here. Where a structure was tested more than once in an assay, its records may differ in their call. Calls of active or inactive are those of the source. Unless noted, the call rests on the fitted dose curve.

Assays:
[1] = Nuclear factor erythroid 2-related factor 2/antioxidant responsive element (Nrf2/ARE) small molecule agonists: qHTS cell viability counter screen in human keratinocytes (AID 1919968; active means well fitted curve in the direction sought with a large enough effect in the repeat runs; an effect the other way counts as inactive or inconclusive; further: nearly all actives have a fitted effect of over 55% in size; further: potency means the concentration at half of the fitted maximal effect)
In short: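 HaCaT ARE reporter line, 1,500 cells/well; 5 h settle, 37 C/5% CO2; cpd in DMSO pinned; 23 h exposure; CellTiter-Fluor, 1 h; fluorescence.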

[2] = Nuclear factor erythroid 2-related factor 2/antioxidant responsive element (Nrf2/ARE) small molecule agonists: luciferase reporter gene qHTS assay in human keratinocytes (AID 1919969); further: nearly all actives have a fitted effect of over 35% in size; further: potency means the concentration at half of the fitted maximal effect
[3] = target: Gonadotropin-releasing hormone receptor (Homo sapiens) (UniProt P30968); test: Human gonadotropin-releasing hormone receptor (GnRHR) small molecule agonists, calcium flux assay in GnRHR-HEK293 cells (AID 1920063); further: nearly all actives have a fitted effect of over 35% in size
Sequence of Gonadotropin-releasing hormone receptor (Homo sapiens) (P30968 whole entry, looked up): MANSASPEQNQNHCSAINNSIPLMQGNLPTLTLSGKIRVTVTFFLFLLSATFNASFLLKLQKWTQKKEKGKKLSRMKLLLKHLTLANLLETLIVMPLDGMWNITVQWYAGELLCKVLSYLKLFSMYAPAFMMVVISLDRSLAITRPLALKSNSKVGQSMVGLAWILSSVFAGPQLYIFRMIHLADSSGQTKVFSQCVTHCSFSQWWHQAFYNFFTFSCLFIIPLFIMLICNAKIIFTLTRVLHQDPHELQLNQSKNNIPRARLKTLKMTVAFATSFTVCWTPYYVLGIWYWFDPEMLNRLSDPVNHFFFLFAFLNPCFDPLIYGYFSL
In short: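 GnRHR-HEK293, 1500 cells/well, 18 h 37 C/5% CO2; Ca dye 1 h 37 C; cpd pinned (DMSO), agonist mode; kinetic FL 480/540, 3 min, 1 s reads; 15 conc, n=3.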

[4] = target: KiSS-1 receptor (Homo sapiens) (UniProt Q969F8); test: Human kisspeptin (KISS1R) small molecule agonists, calcium flux assay in KISS1R-HEK293 cells (AID 1920064; active means well fitted curve in the direction sought with a large enough effect in the repeat runs; an effect the other way counts as inactive or inconclusive)
Sequence of KiSS-1 receptor (Homo sapiens) (Q969F8 whole entry, looked up): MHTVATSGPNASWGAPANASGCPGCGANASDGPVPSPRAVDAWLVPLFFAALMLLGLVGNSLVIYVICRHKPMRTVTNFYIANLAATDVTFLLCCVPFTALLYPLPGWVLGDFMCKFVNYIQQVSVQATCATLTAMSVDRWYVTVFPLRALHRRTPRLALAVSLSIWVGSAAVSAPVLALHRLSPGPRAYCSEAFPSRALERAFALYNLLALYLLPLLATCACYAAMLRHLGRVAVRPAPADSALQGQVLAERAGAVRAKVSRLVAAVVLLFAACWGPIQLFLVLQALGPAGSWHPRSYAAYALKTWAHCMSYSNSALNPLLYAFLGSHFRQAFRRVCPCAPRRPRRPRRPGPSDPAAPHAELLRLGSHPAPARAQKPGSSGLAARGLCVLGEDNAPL
In short: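 Stable human KISS1R HEK293 line; 18 h plating, 37 C/5% CO2; calcium dye 1 h 37 C; compound pin transfer; kinetic fluorescence Ex/Em 480/540, 3 min.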

[5] = G protein-coupled receptor (GPCR) small molecule agonists, calcium flux assay: HEK293 wild type cell line counter screen (AID 1920065)
In short: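 Kinetic fluorescence at Ex/Em 480/540, recorded every second over 3 min, served as the read-out after compound addition. Each compound was tested at 15 concentrations in triplicate on cells pre-loaded with calcium dye for 1 h.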

[6] = p53 small molecule agonists, cell-based qHTS assay with human liver microsomes: qHTS cell viability counter screen (AID 1963579); further: nearly all actives have a fitted effect of over 45% in size; further: potency means the concentration at half of the fitted maximal effect
In short: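 In this multiplexed counter screen, the reporter plates were subsequently treated with CellTiter-Glo so that cell viability, reflected by luminescence, could be recorded for p53RE-bla cells dosed 16 h with compounds under microsomal activation (HLM and NADPH).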

[7] = p53 small molecule agonists, cell-based qHTS assay with rat liver microsomes: qHTS cell viability counter screen (AID 1963580); further: nearly all actives have a fitted effect of over 45% in size
In short: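 Intracellular ATP, by CellTiter-Glo luminescence, defines viability. HCT-116 p53RE-bla cells, 4,000 per well, were compound-treated in the presence of rat liver microsomes and NADPH for 16 h at 37 C.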

[8] = p53 small molecule agonists, cell-based qHTS assay: qHTS cell viability counter screen (AID 1963581); further: nearly all actives have a fitted effect of over 45% in size; further: potency means the concentration at half of the fitted maximal effect
In short: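 HCT-116 p53RE-bla cells, 4,000/well, plated 5 h before compound pin transfer; 16 h at 37 C; bla substrate 2 h RT; then CellTiter-Glo, 30 min RT, luminescence.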

[9] = target: 5-hydroxytryptamine receptor 2A (Homo sapiens) (UniProt P28223); test: 5-hydroxytryptamine receptor 2A (HTR2A) small molecule antagonists, cell-based qHTS assay (AID 1963586); further: nearly all actives have a fitted effect of over 45% in size
Sequence of 5-hydroxytryptamine receptor 2A (Homo sapiens) (P28223 whole entry, looked up): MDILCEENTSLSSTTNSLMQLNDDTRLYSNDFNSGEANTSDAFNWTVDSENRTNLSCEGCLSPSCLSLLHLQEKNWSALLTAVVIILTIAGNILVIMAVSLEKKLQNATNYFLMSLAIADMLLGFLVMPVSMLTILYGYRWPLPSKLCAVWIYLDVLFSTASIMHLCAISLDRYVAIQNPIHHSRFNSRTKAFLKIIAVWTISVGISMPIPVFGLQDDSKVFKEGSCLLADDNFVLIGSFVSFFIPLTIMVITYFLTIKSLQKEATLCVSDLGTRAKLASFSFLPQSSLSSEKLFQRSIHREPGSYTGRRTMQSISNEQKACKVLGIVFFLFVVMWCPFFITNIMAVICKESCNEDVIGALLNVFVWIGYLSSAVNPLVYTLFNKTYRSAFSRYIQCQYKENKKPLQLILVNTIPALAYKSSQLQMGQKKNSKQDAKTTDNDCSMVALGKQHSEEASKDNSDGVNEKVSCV
In short: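 Antagonist-mode intracellular calcium assay: DOI (4 nM) added after 5 min compound pre-incubation at room temperature to dye-loaded HTR2A-CHO cells. Fluorescence followed for 3 min, sampled every second.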

[10] = target: 5-hydroxytryptamine receptor 2A (Homo sapiens) (UniProt P28223); test: 5-hydroxytryptamine receptor 2A (HTR2A) small molecule agonists, cell-based qHTS assay (AID 1963587); further: nearly all actives have a fitted effect of over 30% in size
In short: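 Kinetic calcium-flux fluorescence (2 min, 1 sec intervals) after compound addition in agonist mode. HTR2A-CHO cells were cultured 18 h, then dye-loaded 1 h at 37 C.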

[11] = target: Muscarinic acetylcholine receptor M1 (Homo sapiens) (UniProt P11229); test: Cholinergic receptor muscarinic 1 (CHRM1) small molecule antagonists, cell-based qHTS assay (AID 1963588); further: nearly all actives have a fitted effect of over 40% in size; further: potency means the concentration at half of the fitted maximal effect
Sequence of Muscarinic acetylcholine receptor M1 (Homo sapiens) (P11229 whole entry, looked up): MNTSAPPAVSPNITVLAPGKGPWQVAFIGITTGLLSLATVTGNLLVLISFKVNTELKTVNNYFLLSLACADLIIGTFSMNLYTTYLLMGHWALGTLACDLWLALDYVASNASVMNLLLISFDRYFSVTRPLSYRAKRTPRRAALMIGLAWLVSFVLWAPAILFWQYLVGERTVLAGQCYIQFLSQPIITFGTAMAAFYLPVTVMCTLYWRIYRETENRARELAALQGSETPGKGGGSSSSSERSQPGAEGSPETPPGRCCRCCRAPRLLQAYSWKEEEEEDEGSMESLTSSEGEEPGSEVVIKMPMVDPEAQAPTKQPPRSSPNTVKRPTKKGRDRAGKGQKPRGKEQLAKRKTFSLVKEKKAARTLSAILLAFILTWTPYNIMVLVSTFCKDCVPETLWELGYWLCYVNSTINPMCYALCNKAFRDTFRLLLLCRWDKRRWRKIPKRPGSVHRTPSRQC
In short: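 CHRM1-CHO calcium-flux assay, antagonist mode. Cells were seeded 18 h, dye-loaded 1 h at 37 C and given compound for 5 min at RT, then acetylcholine was added at 50nM. FDSS fluorescence was read 3 min; 15 concentrations, three runs.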

[12] = target: Muscarinic acetylcholine receptor M1 (Homo sapiens) (UniProt P11229); test: Cholinergic receptor muscarinic 1 (CHRM1) small molecule agonists, cell-based qHTS assay (AID 1963589); further: nearly all actives have a fitted effect of over 35% in size
In short: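 Human M1 in stable CHO line; 18 h plating, 1 h dye load 37 C; cpd added (agonist mode); Ca2+ fluorescence kinetic read, 1 s intervals; 15 conc, 3 runs.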

[13] = cAMP Responsive Elements (CRE) small molecule agonists, cell-based qHTS assay (AID 1963590)
In short: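 HEK 293T CRE-bla, 2,000 cells/well, 18 h preincubation 37 C/5% CO2; cpds (DMSO) pinned, 3 h; LiveBLAzer B/G FRET substrate, 2 h RT.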

[14] = cAMP Responsive Elements (CRE) small molecule antagonists, cell-based qHTS assay (AID 1963591; active means well fitted inhibition curve with a large enough effect in the signal ratio in the repeat runs, not every such curve was filed as active; the % refers to the signal ratio)
In short: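 Beta-lactamase reporter read by FRET substrate (LiveBLAzer B/G) after 2 h at room temperature. CRE-bla HEK293T cells had received compound plus 0.25 uM (final) NKH477 for 3 h at 37 °C.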

[15] = target: Beta-2 adrenergic receptor (Homo sapiens) (UniProt P07550); test: Adrenergic beta2 receptor (ADRB2) small molecule antagonists, cell-based qHTS assay (AID 1963592); further: series mostly up to about 92 µM; nearly all actives have a fitted effect of over 50% in size
Sequence of Beta-2 adrenergic receptor (Homo sapiens) (P07550 whole entry, looked up): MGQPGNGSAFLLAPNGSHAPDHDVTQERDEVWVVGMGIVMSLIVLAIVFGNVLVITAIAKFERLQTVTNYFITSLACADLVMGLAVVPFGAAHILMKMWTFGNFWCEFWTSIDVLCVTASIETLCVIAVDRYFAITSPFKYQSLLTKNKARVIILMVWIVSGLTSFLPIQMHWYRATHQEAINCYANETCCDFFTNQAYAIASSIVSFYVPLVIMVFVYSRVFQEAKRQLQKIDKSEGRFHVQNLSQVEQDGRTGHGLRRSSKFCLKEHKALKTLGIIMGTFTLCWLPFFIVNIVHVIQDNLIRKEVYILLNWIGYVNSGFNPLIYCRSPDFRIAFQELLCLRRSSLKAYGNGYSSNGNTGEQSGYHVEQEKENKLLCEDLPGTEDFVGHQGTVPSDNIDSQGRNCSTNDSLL
In short: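 Cells (CHO, stable ADRB2 overexpression) incubated 18-20hr at 37C; compounds added from DMSO; agonist mix (1nM isoproterenol, 100uM IBMX, 25uM Ro-20-1724) added; 0.5hr RT; d2-cAMP and anti-cAMP-cryptate added; 1hr RT; 665/615 nm read.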

[16] = target: D(2) dopamine receptor (Homo sapiens) (UniProt P14416); test: Dopamine D2 receptor (DRD2) small molecule agonists, cell-based qHTS assay (AID 1963594); further: nearly all actives have a fitted effect of over 35% in size
Sequence of D(2) dopamine receptor (Homo sapiens) (P14416 whole entry, looked up): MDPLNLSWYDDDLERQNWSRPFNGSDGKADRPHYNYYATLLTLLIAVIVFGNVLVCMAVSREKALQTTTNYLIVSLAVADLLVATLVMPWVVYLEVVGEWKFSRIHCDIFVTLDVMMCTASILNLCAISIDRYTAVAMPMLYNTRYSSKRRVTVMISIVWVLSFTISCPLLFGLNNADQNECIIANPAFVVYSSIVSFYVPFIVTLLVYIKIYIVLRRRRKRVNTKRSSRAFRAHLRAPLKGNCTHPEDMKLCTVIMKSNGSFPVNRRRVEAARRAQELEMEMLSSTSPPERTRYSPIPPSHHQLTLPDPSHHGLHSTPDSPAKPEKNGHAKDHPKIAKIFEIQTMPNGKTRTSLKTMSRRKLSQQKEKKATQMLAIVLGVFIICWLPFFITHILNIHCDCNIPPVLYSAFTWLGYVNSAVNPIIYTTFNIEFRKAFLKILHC
In short: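 cAMP accumulation in DRD2-HEK293 cells measured by HTRF after 1 h detection; compounds added 10 min before NKH477 (200nM […]) forskolin-analogue stimulation, 30 min at room temperature, with Ro20-1724 present at 0.1 mM final.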

[17] = target: D(2) dopamine receptor (Homo sapiens) (UniProt P14416); test: Dopamine D2 receptor (DRD2) small molecule antagonists, cell-based qHTS assay (AID 1963595; active means well fitted inhibition curve with a large enough effect in the signal ratio in the repeat runs, with a control signal flat; the % refers to the signal ratio; further: potency means the concentration at half of the fitted maximal effect)
In short: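 DRD2-HEK293; 0.1 mM Ro20-1724; cpd 10 min RT; NKH477 200 nM + quinpirole 12 nM, 30 min RT; HTRF cAMP (cAMP-d2/anti-cAMP cryptate), 665/620 nm ratio after 1 h.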

[18] = p53 small molecule agonists, cell-based qHTS assay with rat liver microsomes (AID 1963578)
In short: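 With rat liver microsomes and NADPH present (0.5 mg/mL final each), p53RE-bla cells are treated with compound for 16 h at 37 C. LiveBLAzer detection mixture is then applied for 2 h at room temperature in the dark.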

[19] = p53 small molecule agonists, cell-based qHTS assay (AID 1963582; active means well fitted activation curve with a large enough effect in the signal ratio in the repeat runs, not every such curve was filed as active; the % refers to the signal ratio)
In short: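 Reporter line: p53RE-bla. Pre-incubation 5 h, 37 C, 5% CO2; compound (DMSO, pin tool) 16 h, 37 C; B/G FRET substrate 2 h RT; fluorescence intensity read.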

| SMILES | Potency [1] | Potency [2] | Potency [3] | Potency [4] | Potency [5] | Potency [6] | Potency [7] | Potency [8] | Potency [9] | Potency [10] | Potency [11] | Potency [12] | Potency [13] | Potency [14] | Potency [15] | Potency [16] | Potency [17] | Potency [18] | Potency [19] |
| --- | --- | --- | --- | --- | --- | --- | --- | --- | --- | --- | --- | --- | --- | --- | --- | --- | --- | --- | --- |
| O=[N+]([O-])/N=C1\NCCN1Cc1ccc(Cl)nc1 | inactive | inactive | inactive | inactive | inactive | inactive | inactive | inactive | inactive | inactive | inactive | inactive | inactive | inactive | inactive | inactive | inactive |  |  |
| N#Cc1cc(Br)c(O)c(Br)c1 | inactive | inactive | inactive | inactive | inactive | inactive | inactive | inactive | inactive | inactive | inactive | inactive |  | inactive | inactive | inactive | inactive | inactive |  |
| CC(C)(c1ccccc1)c1ccc(O)c(C(C)(C)c2ccccc2)c1 | 13.6 µM (active) and 30.6 µM (active) | inactive and 7.7 µM (active) | inactive | inactive | inactive | 40.4 µM (active) and inactive |  | 14.3 µM (active) and 45.8 µM (active) | inactive | inactive | inactive | inactive |  |  |  | inactive | 54 µM (active) | inactive |  |
| Nc1cc(Cl)cc(Cl)c1 | inactive | inactive | inactive | inactive | inactive | inactive | inactive | inactive | inactive | inactive | inactive | inactive | inactive | inactive | inactive | inactive | inactive | inactive |  |
| c1ccc2sc(SNC3CCCCC3)nc2c1 | inactive | 53.9 µM (active) and 61.1 µM (active) | inactive | inactive | inactive | inactive | inactive | inactive | inactive | inactive | inactive | inactive | inactive | inactive | inactive | inactive | inactive |  |  |
| Cc1ccccc1CCl | inactive | inactive | inactive | inactive | inactive |  | inactive | inactive | inactive | inactive | inactive | inactive | inactive | inactive | inactive | inactive | inactive | inactive | inactive |
| CCOP(=S)(OCC)Oc1ccc([N+](=O)[O-])cc1 | inactive | inactive | inactive | inactive | inactive | inactive | inactive | inactive | inactive |  | 9.54 µM (active) and 18.3 µM (active) | inactive | inactive | inactive | inactive | inactive | inactive |  | inactive |
| Cc1ccc(O)c(C)c1 | inactive | inactive | inactive | inactive | inactive | inactive | inactive | inactive | inactive | inactive | inactive | inactive | inactive | inactive | inactive | inactive | inactive | inactive | inactive |
| O=C(O)C(Cl)Cl | inactive | inactive | inactive | inactive | inactive | inactive | inactive | inactive | inactive | inactive | inactive | inactive | inactive | inactive | inactive | inactive | inactive |  |  |
| O=P(O)(O)CCCl | inactive | inactive | inactive | inactive | inactive | inactive | inactive | inactive | inactive | inactive | inactive | inactive | inactive | inactive | inactive | inactive | inactive | inactive | inactive |
| c1cc2c3c(cccc3c1)CC2 | inactive | inactive | inactive | inactive | inactive | inactive | inactive | inactive | inactive | inactive | inactive |  | inactive | inactive | inactive | inactive | inactive | inactive | inactive |
| CNC(=O)O/N=C(\SC)C(=O)N(C)C | inactive | inactive | inactive | inactive | inactive | inactive | inactive | inactive | inactive | inactive | inactive | inactive | inactive | inactive | inactive | inactive | inactive |  | inactive |
| Cc1cc(Cl)ccc1O | inactive | inactive | inactive | inactive | inactive | inactive | inactive | inactive | inactive | inactive | inactive | inactive | inactive | inactive | inactive | inactive | inactive | inactive | inactive |
| CCOP(=S)(OCC)Oc1cc(C)nc(C(C)C)n1 | inactive | inactive | inactive | inactive | inactive | inactive | inactive | inactive | inactive | inactive | inactive | inactive | inactive | inactive | inactive | inactive | inactive |  | inactive |
| CC(C)(C)C(=O)CCl | inactive | inactive | inactive | inactive | inactive | inactive | inactive | inactive | inactive | inactive | inactive | inactive | inactive | inactive | inactive | inactive | inactive | inactive | inactive |
| CCOP(=S)(OCC)Oc1cnc2ccccc2n1 | inactive | inactive | inactive | inactive | inactive | inactive | inactive | inactive | inactive | inactive | inactive | inactive | inactive | inactive | inactive | inactive | inactive | inactive | inactive |
